# Screens: PubChem, Sanford-Burnham Center for Chemical Genomics
# Hits are enriched below; roughly 31% of the tested compounds scored in any of these assays.
# CYP2C19 activ: activators of human cytochrome P450 2C19. P33261. AID 1025. recombinant CYP2C19, luciferin-H EGE luminescence; active compounds read high; 0 = fully inhibited enzyme, 1 = untreated enzyme. 96,000 tested, under 10 active. activation factor at 5 µM;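 active = activation factor of at least 2 at 5 µM in the primary screen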
# CYP2C19 inhib: human CYP2C19 inhibition; CYP2C19 Supersomes, luciferin-H EGE luminescence, 30 min; inhibition, % at 5 µM; 96,000 compounds, 21% hits; AID 778;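 active = CYP2C19 inhibition above a set limit at 5 µM in the primary screen, cut at about 50% in these data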
# CYP2C9 activ: increases human cytochrome P450 2C9 activity; P11712; recombinant CYP2C9, luciferin-H conversion, luminescence; active compounds read high; factor 1 = untreated enzyme, 0 = blocked; activation factor at 5 µM; 96,000 compounds, 1.4% hits;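 active = activation factor of 2 or more for CYP2C9 at a 5 µM dose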
# Target sequence (P11712 whole entry, looked up): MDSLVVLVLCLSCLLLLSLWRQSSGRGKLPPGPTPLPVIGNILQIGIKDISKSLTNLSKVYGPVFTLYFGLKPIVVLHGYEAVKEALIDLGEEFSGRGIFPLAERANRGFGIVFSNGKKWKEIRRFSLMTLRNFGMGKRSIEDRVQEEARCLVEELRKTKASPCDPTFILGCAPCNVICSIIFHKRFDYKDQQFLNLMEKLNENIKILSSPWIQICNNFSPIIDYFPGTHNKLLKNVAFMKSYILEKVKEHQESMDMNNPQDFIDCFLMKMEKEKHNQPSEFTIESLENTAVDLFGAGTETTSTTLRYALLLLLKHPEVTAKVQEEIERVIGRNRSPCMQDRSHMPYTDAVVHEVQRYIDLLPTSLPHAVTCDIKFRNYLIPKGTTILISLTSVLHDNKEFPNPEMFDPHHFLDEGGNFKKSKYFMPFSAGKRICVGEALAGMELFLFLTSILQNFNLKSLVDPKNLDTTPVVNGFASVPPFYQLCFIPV
# CYP2C9 inhib: inhibitors of human CYP2C9; inhibition, % at 5 µM; CYP2C9 Supersomes, luciferin-H conversion, luminescence; AID 777; P11712; 96,000 compounds, 20% hits;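 active = blocking of liver enzyme CYP2C9 beyond about 50% at 5 µM, limit read from the data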
# PLAP act: activates human placental alkaline phosphatase; P05187; purified PLAP enzyme, luminescent substrate read-out; active compounds read high; activation fold at 20 µM; 96,000 compounds, 1.2% hits; in the data active = activation fold above about 2
# Hits are given with their value; . = inactive.
SMILES,CYP2C19 activ,CYP2C19 inhib,CYP2C9 activ,CYP2C9 inhib,PLAP act
NC(=O)c1c(NC(=O)Cc2cccs2)sc2c1CCC2,.,.,.,58,.
COC(=O)c1ccc(N2CCN(S(=O)(=O)c3ccc(Br)cc3)CC2)c([N+](=O)[O-])c1,.,.,.,.,.
COc1ccc(CN2CCOCC2)c(C)c1C,.,.,.,.,.
Cc1cc(NC(c2cccnc2)c2c(C)[nH]c3ccccc23)no1 (stereo unspecified),.,62,.,.,.
Cc1ccc(CSc2nc3ccncc3[nH]2)cc1,.,99,.,88,2.7
CC(CC1C(C#N)=C(N)SC(N)=C1C#N)c1ccccc1 (stereo unspecified),.,92,.,98,.
CC1Cc2ccccc2N1C(=O)Cn1c(=O)oc2cc(S(=O)(=O)NC3CCCC3)ccc21 (stereo unspecified),.,.,.,69,.
O=C(NCCC(=O)N1CCN(c2ncccn2)CC1)c1ccccc1,.,.,.,.,.
c1ccc(OCc2nn3c(C4CCCCC4)nnc3s2)cc1,.,.,.,51,.
O=C(NCCCn1ccnc1)Nc1ccc(Cl)c(Cl)c1,.,76,.,100,.
O=C(Nc1ccccc1)N1CCN(Cc2ccc3c(c2)OCO3)CC1,.,.,.,.,.
Cc1cccc(OCC(=O)Nc2ccc(S(=O)(=O)N3CCCC3)cc2)c1,.,.,.,.,.
COc1cccc(-c2nn3c(-c4cccc(C)c4)nnc3s2)c1,.,89,.,76,.
CCN(CC)N=Nc1[nH]nc2nc(C)cc(C)c12,.,.,.,.,.
CCOc1cc(S(=O)(=O)N2CCCCC2)ccc1F,.,.,.,.,.
O=C(CSc1nnc(-c2ccccc2)o1)Nc1ccccc1F,.,57,.,.,.
O=C(c1ccccc1)c1ccc(Oc2ncccn2)cc1,.,63,.,.,.
O=C(Nc1ccccc1-c1nc2ccccc2s1)c1ccco1,.,.,.,.,.
COc1ccc(NCc2n[nH]nc2-c2ccccc2)cc1Cl,.,97,.,86,.
Cc1nn(-c2ccccc2)c(Cl)c1C(=O)Nc1c(C)n(C)n(-c2ccccc2)c1=O,.,.,.,.,.
CC(C)Cn1c(SCC(=O)NCc2ccc(Cl)cc2)nnc1-c1cccc(S(=O)(=O)N2CCOCC2)c1,.,.,.,61,.
Cc1cccc(NC(=O)CCc2c(C)nc3ncnn3c2C)n1,.,.,.,.,.
CS(=O)c1ccccc1-c1nc(-c2cc(C(F)(F)F)cc(C(F)(F)F)c2)no1 (stereo unspecified),.,.,.,.,.
Cc1nc2ncnn2c(C)c1CCC(=O)NCCCN1CCN(c2cccc(Cl)c2)CC1,.,.,.,.,.
Cn1c(SCCCC(=O)c2ccc(F)cc2)nnc1-c1ccncc1,.,71,.,59,.
SMILES,CYP2C19 activ,CYP2C19 inhib,CYP2C9 activ,CYP2C9 inhib,PLAP act
CC(C)NC(=O)/C(=C/c1ccco1)c1ccccc1,.,.,.,.,.
C=CCn1c(SCC(=O)Nc2cccc(C(=O)OC)c2)nnc1C(C)NC(=O)c1cccs1 (stereo unspecified),.,71,.,82,.
COc1ccccc1NC(=O)C/C(N)=N/O,.,.,.,.,.
CCOC(=O)C1(C)NC(c2ccccc2F)C2C(=O)N(c3cccc(C(C)=O)c3)C(=O)C21 (stereo unspecified),.,.,.,.,.
Cc1ccccc1-c1nnc2s/c(=C\c3ccc(N(C)C)cc3)c(=O)n12,.,.,.,.,.
CCOC(=O)c1ccc(N2CN=C3SCC(=O)N3C2)cc1,.,.,.,.,.
O=C(N/N=C/c1cccc(OCc2ccccc2)c1)c1cccs1,.,.,.,83,.
O=C(Nc1ccc(Cl)cc1)c1ccncc1,.,89.5,.,.,.
COc1ccc(-n2c(C)cc(C(=O)NC3CCCCC3)c2C)cc1,.,.,.,.,.
Cn1cccc1-c1nc2ccc(NC(=O)c3cccs3)cc2[nH]1,.,73,.,78,.
COc1cc(C(=O)NCC(c2cccnc2)N2CCN(c3ccccc3)CC2)cc(OC)c1OC (stereo unspecified),.,.,.,.,.
COc1ccc(N(CC(=O)N2CCc3ccccc3C2)S(C)(=O)=O)cc1,.,.,.,.,.
CCCn1c(-c2cccnc2Cl)nc2cc(Cl)c(Cl)cc21,.,.,.,56,.
CC(=O)c1cccc(NC(=O)N2CCc3ccccc3C2)c1,.,68,.,56,.
Cn1c(SCc2cccc(F)c2)nnc1-c1ccccn1,.,.,.,.,.
COc1cccc(NC(C)C(=O)N2CC(C)OC(C)C2)c1 (stereo unspecified),.,.,.,.,.
Cc1cccc(C)c1NC(=S)NC(=O)CCc1ccccc1,.,50,.,.,.
Cc1nc2c3cnn(-c4ccccc4)c3ncn2n1,.,.,.,.,.
CC1=C(C(=O)Nc2ccc(Br)cc2)C(c2ccco2)NC(=O)N1 (stereo unspecified),.,.,.,.,.
O=C(NC(C(=O)c1ccccc1)N1CCOCC1)c1cccs1 (stereo unspecified),.,94,.,96,.
CC1=C(C(=O)OCC2CCCO2)C(c2cccc(C(F)(F)F)c2)C2=C(CC(c3ccco3)CC2=O)N1 (stereo unspecified),.,94.2,.,88.1,.
COC(=O)C1=C(C)NC(=O)NC1c1cn(-c2ccccc2)nc1-c1cccs1 (stereo unspecified),.,.,.,.,.
Cc1ccc(C(=O)NCCNc2ccc(Cl)cc2[N+](=O)[O-])o1,.,.,.,55.2,.
CCn1c(-c2ccccc2O)n[nH]c1=S,.,.,.,.,.
COC(=O)c1cc(NC(=O)C23CCC(C)(C(=O)O2)C3(C)C)cc(C(=O)OC)c1 (stereo unspecified),.,.,.,.,.
SMILES,CYP2C19 activ,CYP2C19 inhib,CYP2C9 activ,CYP2C9 inhib,PLAP act
O=C(COc1ccccc1Cl)N1CCN(c2ncccn2)CC1,.,92,.,.,.
CC(=O)Nc1nonc1-c1ccccc1,.,.,.,.,.
Cc1ccc(C(C)C)c(OCC(=O)Nc2ccc(Cl)cn2)c1,.,.,.,.,.
Cn1c(C(=O)O)c(CC(=O)Nc2ccccc2F)c2ccccc21,.,59,.,93,.
CC(C)C1C(C#N)=C(N)SC(N)=C1C#N,.,68,.,.,.
COc1ccc(OC)c(CNc2ccc(F)c(Cl)c2)c1,.,.,.,58,.
Cc1ccccc1CS(=O)(=O)Cc1ccc(C(=O)NCc2cccnc2)o1,.,78,.,.,.
COc1ccc(S(=O)(=O)N2CCN(CCC(=O)Nc3ccccc3F)CC2)cc1,.,87,.,94,.
O=C(Nc1ccc(OC(F)(F)F)cc1)c1n[nH]c(Cn2cncn2)n1,.,.,.,.,.
O=C(COC(=O)CC1CCCC1)Nc1cc2c(cc1Cl)C(=O)c1ccccc1C2=O,.,61,.,.,.
Cc1ccc(C(C)C)c(OCC(=O)Nc2ccc(N3CCN(S(C)(=O)=O)CC3)cc2)c1,.,.,.,.,.
